Among the data in PubChem BioAssay (NCATS) are Potency values, retold here.

Molecules are shown by their SMILES. Inconclusive results are not listed. Activity calls are given as the source filed them. The call rests on the fitted dose curve; in most records, active means well fitted cell-killing curve with a large enough effect; inconclusive means small, poorly fitted or top-dose-only effect, or effect the other way; inactive means no such curve, though single readings can be large or run the other way.
Potency means the concentration at half of the fitted maximal effect.

The test in a line: Quantitative High-Throughput drug screen in 47 multiple myeloma cell lines against the NCATS MIPE library collection: MMM1_PLB cell viability assay (AID 1918976). Further: nearly all actives have a fitted effect of over 35% in size. The conditions noted are these: MMM1 myeloma cells viability, CellTiter-Glo, 48 h. From the text: PI: Beverly A. Mock Ph.D.
Laboratory of Cancer Biology and Genetics,
Center for Cancer Research, National Cancer Institute,
National Institute of Health, Bethesda, Maryland
Drug resistance and disease progression are common in multiple myeloma (MM) patients, underscoring the need for new therapeutic combinations. […] We hypothesized that effective combinations would reduce MYC expression and enhance p16 activity. […] These preclinical data identify potentially useful drug combinations for evaluation in drug-resistant MM and reveal potential mechanisms of combined drug sensitivity.
Described herein is the primary MIPE qHTS used to cherrypick compounds. Validated compounds were then further tested for potential synergistic activiy.
[1] Peat TJ, Gaikwad SM, Dubois W, Gyabaah-Kessie N, Zhang S, Gorjifard S, Phyo Z, Andres M, Hughitt VK, Simpson RM, Miller MA, Girvin AT, Taylor A, Williams D, D'Antonio N, Zhang Y, Rajagopalan A, Flietner E, Wilson K, Zhang X, Shinn P, Klumpp-Thomas C, McKnight C, Itkin Z, Chen L, Kazandijian D, Zhang J, Michalowski AM, Simmons JK, Keats J, Thomas CJ, Mock BA. Drug combinations identified by high-throughput screening promote cell cycle transition and upregulate Smad pathways in myeloma. Cancer Lett. 2023 Aug 1;568:216284. doi: 10.1016/j.canlet.2023.216284. Epub 2023 Jun 24. PMID: 37356470; PMCID: PMC10408729.
SEQUENCE No. (e.g., 1, 2, 3, etc.); […] (e.g., Cells, Incubation, Reagent, etc.); VALUE and DESCRIPTION.
1; Cells; 5 uL; white, solid bottom 1536-well Greiner assay plate.
2; Compounds; 23 nL; Kalypsis pin tool (Wako USA) equipped with a 1536-well pin head to transfer to the assay plates.
3; Incubation; 48 hours; 37C incubation.
4; Reagent;5uL; CellTiter Glo (Promega).
5; Detector; 425V; Luminescence; Viewlux PerkinElmer.
NOTES (numbers refer to Sequence numbers above)
1. The cell-based screening methods employed in this study were like those previously published. Briefly, the corresponding myeloma cell lines were screened in 1,536-well plates with 500 cells, 5-uL per well for inhibition of cell viability (assessed by measuring ATP levels with CellTiterGlo).
2. NCATS MIPE 4.0 library of approved and investigational drugs were added using the Kalypsis pin tool. Wells treated with DMSO only for 100% viability and media only for 0% viability were used as controls.
3. The assay plates were covered and incubated for 48 hours in a 37C, 5% CO2 incubator with controlled humidity.
4. After 48 hours, CellTilter-GloTM luminescent substrate mix (Promega) reagent was added to the assay plate and plates we incubated for 5 min at room temperature.
5. Signal was measured as median relative luminescence units on a ViewLux (PerkinElmer) multiplate reader.
[1] Heske CM, Davis MI, Baumgart JT, Wilson K, Gormally MV, Chen L, Zhang X, Ceribelli M, Duveau DY, Guha R, Ferrer M, Arnaldez FI, Ji J, Tran HL, Zhang Y, Mendoza A, Helman LJ, Thomas CJ. Matrix Screen Identifies Synergistic Combination of PARP Inhibitors and Nicotinamide Phosphoribosyltransferase (NAMPT) Inhibitors in Ewing Sarcoma. Clin Cancer Res. 2017 Dec 1;23(23):7301-7311. doi: 10.1158/1078-0432.CCR-17-1121. Epub 2017 Sep 12. PMID: 28899971; PMCID: PMC6636827.
Background: In ATP-based viability assays light output follows the ATP content of the culture.
Turning to `COc1ccc2c(c1OC)CN1CCc3cc4c(cc3C1C2)OCO4` (stereo not given), the Potency is 26.4 µM (active).

Consider `CC1=C2C[C@@H]3[C@@H](CC=C4C[C@@H](O)CC[C@@]43C)[C@@H]2CC[C@]12O[C@H]1C[C@H](C)CN[C@H]1[C@H]2C`, for which the Potency is 9.35 µM (active). Next, `CN(C)CCc1ccc(O)cc1`: 1.66 µM (active).

For `Cn1c(CCCC(=O)O)nc2cc(N(CCCl)CCCl)ccc21`, the Potency was 10.5 µM (active). Next, `C=C(C)[C@H]1Cc2c(ccc3c2O[C@@H]2COc4cc(OC)c(OC)cc4[C@@H]2C3=O)O1`: 0.166 µM (active); `Cc1sc2c(c1C)C(c1ccc(Cl)cc1)=N[C@@H](CC(=O)OC(C)(C)C)c1nnc(C)n1-2`: 1.05 µM (active). Next, `C[C@@H]1[C@@H](CC(C[C@H]2O[C@@H]3O[C@]4(C)CC[C@@H]5[C@H](C)CC[C@@H]([C@H]2C)[C@@]35OO4)C[S+](=O)([O-])c2ccc(COC(=O)N(C)C)cc2)O[C@@H]2O[C@]3(C)CC[C@H]4[C@H](C)CC[C@@H]1[C@@]24OO3` (stereo not given in full): 0.148 µM (active). Turning to `N[C@@H](Cc1ccc(N(CCCl)CCCl)cc1)C(=O)O`, the Potency is 4.69 µM (active). Next, `C#CCN(C)[C@H](C)Cc1ccccc1`: 2.96 µM (active); `Fc1ccc(C(OCCN2CCN(CCCc3ccccc3)CC2)c2ccc(F)cc2)cc1`: 14.8 µM (active). As for `CN(C)[C@@H]1C(=O)C(C(N)=O)=C(O)[C@@]2(O)C(=O)C3=C(O)c4c(O)cccc4[C@@](C)(O)[C@H]3C[C@@H]12`, the Potency was 8.33 µM (active). The figure for `COC[C@H]1OC(=O)c2coc3c2[C@@]1(C)C1=C(C3=O)C2CCC(=O)[C@@]2(C)C[C@H]1OC(C)=O` (stereo not given in full) is 2.64 µM (active). In the case of `COC1(CS(=O)c2ccccc2)CCN(CCc2c[nH]c3ccc(F)cc23)CC1` (stereo not given), the Potency was 3.72 µM (active). Next, `C[C@@H]1[C@@H](C(=O)C[C@H]2O[C@@H]3O[C@]4(C)CC[C@@H]5[C@H](C)CC[C@@H]([C@H]2C)[C@@]35OO4)O[C@@H]2O[C@]3(C)CC[C@H]4[C@H](C)CC[C@@H]1[C@@]24OO3`: 0.418 µM (active). Take `CNC(=O)N1N=C(c2ccc(N)cc2)c2cc3c(cc2CC1C)OCO3` (stereo not given): the Potency is 14.8 µM (active).
